# Screens: PubChem, The Scripps Research Institute Molecular Screening Center
# Hits are enriched below; roughly 4.1% of the tested compounds scored in any of these assays.
# hgDAF-12 ag – H. glycines DAF-12 receptor agonists, primary screen, cell-based, luminescence, HEK293, GAL4 fusion, UAS-luciferase; HEK293 GAL4-hgDAF12 UAS-luciferase reporter, agonist luminescence; normalized to butyrate control; Nuclear hormone receptor DAF-12 (Heterodera glycines), GAL4 fusion; activation, % at 6.8 µM; 1.8% of 370,000 active; AID 687014, 2013;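 active means activation above a cutoff set at the mean of all screened compounds plus 3 SD, cut at about 10% in these data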;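 further: 0% = DMSO wells and 100% = sodium butyrate wells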
# hcDAF-12 act – H. contortus DAF-12 nuclear receptor activators, primary screen, cell-based, luminescence, HEK293, lit1-tk-luc reporter | 1.4% of 370,000 active | HEK293 hcDAF-12 lit1-tk-luc reporter; 0% DMSO, 100% Δ7-dafachronic acid | activation, % at 6.8 µM;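 active means activation above the mean of all tested compounds plus 3 SD, cut at about 5.5% in these data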;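 further: 100% = response to 3 µM Δ7-dafachronic acid high control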
# DAX1 inh-1 – DAX1 (NR0B1) inhibitors, primary screen, cell-based, HEK293, Gal4-DAX1, luciferase luminescence; inhibition, % at 6.75 µM; HEK293 Gal4-DAX1 luciferase reporter; AID 504766, 2011; 0.99% of 340,000 active;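 active means inhibition above the mean over all tested compounds plus 3 SD, cut at about 4.2% in these data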;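 further: 0% = DAX1-transfected cells with DMSO and 100% = empty-vector control cells with DMSO; inhibition shows as a rise in luminescence from relieved DAX1 repression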
# Target sequence (P51843 207-470 limits assumed): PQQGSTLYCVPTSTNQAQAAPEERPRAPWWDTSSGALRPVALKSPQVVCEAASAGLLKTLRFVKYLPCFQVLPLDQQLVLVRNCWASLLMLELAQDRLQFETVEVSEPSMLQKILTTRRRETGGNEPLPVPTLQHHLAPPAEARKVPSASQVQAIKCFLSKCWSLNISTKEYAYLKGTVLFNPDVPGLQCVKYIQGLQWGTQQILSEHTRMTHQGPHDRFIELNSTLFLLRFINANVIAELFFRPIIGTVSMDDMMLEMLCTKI
# ssDAF12 agonist – S. stercoralis DAF-12 nuclear receptor activators, primary screen, cell-based, luminescence, HEK293, GRIP1 co-expression, lit1-tk-luc; Nuclear hormone receptor DAF-12 (Strongyloides stercoralis); activation, % at 6.8 µM; 1% of 370,000 active; AID 652126, 2013; HEK293 ssDAF-12/GRIP1 lit1-tk-luc reporter; % of 3 µM dafachronic acid response;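 active means activation above the mean over all tested compounds plus 3 SD, cut at about 0.9% in these data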;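 further: 0% = DMSO-only wells and 100% = 3 µM delta7-dafachronic acid wells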
# DAX1 inh-2 – DAX1 (NR0B1) inhibitors on StAR promoter, primary screen, cell-based, luminescence, SF-1 (NR5A1), full-length DAX-1; HEK293T StAR-luciferase reporter, SF-1/DAX-1 repression relief; inhibition, % at 6.8 µM; 1.1% of 370,000 active;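 active means inhibition above the mean over all tested compounds plus 3 SD, cut at about 3.6% in these data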;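 further: 0% = DAX-1 cells with DMSO and 100% = cells lacking DAX-1 with DMSO; higher inhibition means more luminescence from relief of DAX-1 repression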
# * hit, by the source's call; x = no result given.
SMILES,hgDAF-12 ag,hcDAF-12 act,DAX1 inh-1,ssDAF12 agonist,DAX1 inh-2
CN(C)S(=O)(=O)c1ccc(C(=O)OCCCN=C2NS(=O)(=O)c3ccccc32)cc1,1,-2,4.4*,-1,-1
O=C(O)c1cccc(N2C(=O)c3ccc(Oc4ccc(Cl)cc4)cc3C2=O)c1,-3,0,4.6*,-2,1
Oc1cccc(C=NCc2ccccc2)c1O,-1,-1,-1,-1,-1
COC(=O)C1=C(C)N(Cc2cccc(C(F)(F)F)c2)C(=NCc2cc(OC)c(OC)c(OC)c2)NC1CCc1ccccc1 (stereo unspecified),0,-1,x,-1,0
C=CCn1c(SCC(=O)Nc2ccc(F)cc2F)nc2c([nH]c3ccccc32)c1=O,1,3,0,1.9*,-1
O=C1c2cccc(NCCCNCCO)c2C(=O)c2cccc(NCCCNCCO)c21,5,4,0,1.0*,-2
O=C(NC1CCCCN(Cc2cccc(Cl)c2)C1=O)c1ccc2ccccc2c1 (stereo unspecified),3,-2,x,-2,0
CCn1c2ccccc2c2cc(NC(=O)COC(=O)c3cc(F)ccc3F)ccc21,-4,-4,x,0,1
Cc1ccc(CN2CCCCC(NC(=O)c3ccc(Br)cc3)C2=O)cc1 (stereo unspecified),2,-3,x,-2,-1
CC(=O)Nc1cc(NC(C)=O)c(N=Nc2ccccc2)cc1C,1,-2,4.7*,-2,0
Nc1nnc(-c2ccc(Cl)c(Cl)c2)s1,1,3,5.8*,-1,0
CC(=O)Nc1ccc(O)c(-c2nc3ccccc3s2)c1,14*,4,-1,0,1
N#CCc1nc2n(n1)Cc1ccccc1-2,-1,0,0,-1,0
COc1ccc(-c2cc(C(=O)NC3CCCC3)no2)cc1,12*,6.5*,3,0,2
CC(C)(C)c1ccc(C(=O)c2c[nH]c(C(=O)NCCc3ccccn3)c2)cc1,1,1,0,-2,0
O=C(Cn1nnc(-c2ccc(N3CCOCC3)cc2)n1)c1cccc(F)c1,-1,-2,x,-1,-1
CCOC(=O)c1c(NC(=O)CSc2nc3cc(Cl)ccc3s2)sc(C(C)=O)c1C,1,5.8*,x,-1,0
Cc1cccnc1NC(=O)c1ccc(S(=O)(=O)NCc2ccco2)cc1,0,-1,1,0,1
C[C@H]1CCCN1c1ccc2c(c1)OCCCN(C1CC1)S2(=O)=O,0,-1,x,-1,-1
Cc1ccc(S(=O)(=O)Nc2nc3ccccc3nc2NCC2CCCO2)cc1C (stereo unspecified),0,-2,4.5*,-2,0
S=C(c1cccs1)N1CCCC1,3,-1,-1,-1,0
CCn1cc(CN2CCN(Cc3ccc(C)o3)C(CCO)C2)c2ccccc21 (stereo unspecified),3,5.6*,1,0,0
COc1ccc(C(=O)/C(=C/N(C)C)S(=O)(=O)c2ccccc2)cc1,12*,3,1,-1,2
NS(=O)(=O)c1ccc(CCNC(=O)CSc2nc3ccccc3c(=O)n2CC2CCCO2)cc1 (stereo unspecified),4,2,0,-2,1
C=CCn1c(SCC(=O)NCCc2ccccc2)nc2c([nH]c3ccccc32)c1=O,2,5,1,1.0*,-2
SMILES,hgDAF-12 ag,hcDAF-12 act,DAX1 inh-1,ssDAF12 agonist,DAX1 inh-2
O=C(O)c1ccc(Nc2nc(-c3ccc([N+](=O)[O-])cc3)nc3ccccc23)cc1,1,5.6*,0,-1,1
O=C1NC[C@H](CCCCN2C[C@H](Cc3ccccc3)N(CC3CCCCC3)C(=O)C2=O)N(CCC2CCCCC2)C1=O,1,-1,x,1.4*,0
O=C(Nc1nc(-c2ccc(Cl)s2)cs1)c1ccco1,12*,1,3,-1,1
COC(=O)[C@]1(C#N)CC(=O)N(C)[C@@H]1c1ccccc1,5,2,x,-1,1
Cc1cc(=O)nc2c3ccccc3n(C(C)C(=O)NCCN3CCOCC3)n12 (stereo unspecified),2,0,1,-1,0
COc1ccc(CCNC(=O)C/C(C)=N/NC(=O)c2cnccn2)cc1,5,2,1,-1,4.2*
Cc1ccc(CNC(=O)CCn2cc(-c3ccc(C)cc3)nc2CCN)cc1,-2,0,0,-1,1
O=C(N/N=C/c1c[nH]c2ccccc12)c1cccc(Cl)c1,6,5,2,1.4*,0
Cc1ccnc(NC(=O)c2cc(-c3ccc(Cl)s3)nc3ccccc23)c1,2,0,4.7*,0,1
CC[C@H](C)C(=O)O[C@H]1CCC=C2C=C[C@H](C)[C@H](CC[C@@H]3C[C@@H](O)CC(=O)O3)[C@H]21,1,-2,0,-1,3.9*
Cc1ccc(C)c(OCC(=O)Nc2nonc2NC(=O)COc2cc(C)ccc2C)c1,-3,1,5.3*,0,0
N#CCC(=O)Nc1ccc(C(=O)OCC(=O)NC(=O)Nc2ccc3c(c2)OCCO3)cc1,10,4,2,0,4.2*
COc1cc(OC)c(NC(=O)c2cccc(F)c2)cc1Cl,-2,5,-1,1.2*,0
O=C1NC(=O)C2C3OC(C(Br)C3Br)C12 (stereo unspecified),5,0,3,-1,0
O=C(CNC(=O)c1cccs1)OCC(=O)c1ccc(Cl)cc1,-1,-1,-1,12*,0
O=C(Nc1cccnc1)c1cc(-c2ccc(Cl)cc2Cl)on1,5,2,6.7*,0,1
COc1ccc(-c2cc(NC=O)c3ncc(-c4cccc(C(C)=O)c4)n3c2)cc1,-2,-2,x,-2,-2
C[C@@H]1/C=C/CC(=O)N[C@H](c2cccc(Br)c2)[C@H](C)/C=C/CC(=O)N[C@@H]1c1cccc(Br)c1,-2,-4,x,-1,-1
COc1ccc(S(=O)(=O)N2CCC(c3nc4ccccc4o3)CC2)c(OC)c1,0,-3,x,-1,-1
FC(F)(F)c1nnc2ccc(NCc3cccnc3)nn12,-3,-2,7.9*,-1,0
CCOC(=O)CN1C(=O)S/C(=C/c2ccc(O)c([N+](=O)[O-])c2)C1=O,-1,1,5.9*,-2,-1
CNc1snc(C)c1C(=O)OC(C)C(=O)Nc1cccc(OC)c1 (stereo unspecified),-1,-3,0,-2,-3
O=C(O)c1ccc(/C=N/Nc2cccc(C(F)(F)F)c2)cc1,3,1,0,-1,4.3*
Cc1ccc(C(=O)Nc2ccc(N3CCN(C)CC3)cc2)cc1,10,1,4,1.3*,2
